# PubChem BioAssay (NCATS)
# Results filed as inconclusive are left out. Entries that show only a call come without a potency. Calls of active or inactive are those of the source. Calls come from the whole dose curve; as a rule, active = well fitted inhibition curve with a large enough effect; inconclusive = small, poorly fitted or top-dose-only effect; inactive = flat fitted curve, though single readings scatter.
# Columns and labels:
# Experiment in all cases: qHTS profiling for inhibitors of Plasmodium falciparum proliferation (AID 504749); note: nearly all actives have a fitted effect of over 60% in size
# Conditions in all cases: P. falciparum in erythrocytes, SYBR Green DNA, 72 h; series mostly up to 28.7 µM
# [1] = system: CP191
# Summary of the method: (§1)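 Readout was DNA-dye fluorescence from lysed cultures, ex 485/em 535 nm. Parasitized red cells had grown 72 h with compound; data scaled between 0.29 uM artemisinin and DMSO wells and corrected using vehicle-only plates.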
# [2] = system: CP192
# Summary of the method: as §1
# [3] = system: CP194
# Summary of the method: as §1
# [4] = system: CP201
# Summary of the method: as §1
# [5] = system: CP203
# Summary of the method: as §1
# [6] = system: CP215
# Summary of the method: as §1
# [7] = system: CP217
# Summary of the method: as §1
# [8] = system: CP237
# Summary of the method: as §1
# [9] = system: CP238
# Summary of the method: as §1
# [10] = system: CP252
# Summary of the method: as §1
# [11] = system: CP256
# Summary of the method: as §1
# [12] = system: CP260
# Summary of the method: as §1
# [13] = system: CP265
# Summary of the method: as §1
# [14] = system: CP266
# Summary of the method: as §1
# [15] = system: CP268
# Summary of the method: as §1
# [16] = system: CP269
# Summary of the method: as §1
# [17] = system: CP247
# Summary of the method: as §1
# [18] = system: CP250
# Summary of the method: as §1
# [19] = system: CP262
# Summary of the method: as §1
# [20] = system: CP211
# Summary of the method: as §1
# Potency is the fitted concentration of half-maximal effect.
Compound,Potency [1],Potency [2],Potency [3],Potency [4],Potency [5],Potency [6],Potency [7],Potency [8],Potency [9],Potency [10],Potency [11],Potency [12],Potency [13],Potency [14],Potency [15],Potency [16],Potency [17],Potency [18],Potency [19],Potency [20]
CC[N+](C)(CC)CCOC(=O)C(O)(c1ccccc1)C1CCCCC1 (configuration not stated),inactive,inactive,inactive,inactive,inactive,inactive,inactive,inactive,inactive,inactive,inactive,inactive,inactive,inactive,inactive,inactive,–,–,–,–
NC(N)=NN=C(/C=C/c1ccc([N+](=O)[O-])o1)/C=C/c1ccc([N+](=O)[O-])o1,10 µM (active),–,–,–,–,–,–,3.55 µM (active),–,–,–,3.55 µM (active),–,–,–,–,7.08 µM (active),11.2 µM (active),inactive,–
CCOCCn1c(N2CCCN(C)CC2)nc2ccccc21,inactive,inactive,–,inactive,–,inactive,inactive,11.2 µM (active),inactive,inactive,inactive,inactive,–,–,–,inactive,inactive,inactive,inactive,inactive
COc1cc([C@H]2Oc3cc([C@H]4Oc5cc(O)cc(O)c5C(=O)[C@@H]4O)ccc3O[C@@H]2CO)ccc1O,inactive,inactive,–,inactive,inactive,inactive,inactive,inactive,inactive,inactive,inactive,inactive,inactive,inactive,inactive,inactive,–,inactive,inactive,inactive
O=S(c1cc(Cl)cc(Cl)c1O)c1cc(Cl)cc(Cl)c1O,17.8 µM (active),–,–,–,–,–,–,7.08 µM (active),–,–,–,–,–,–,–,–,–,28.2 µM (active),–,–
CCN(CC)CCOc1ccccc1C(=O)CCc1ccccc1,inactive,inactive,–,–,–,–,–,–,–,–,–,inactive,–,–,–,inactive,–,inactive,inactive,–
O=C(O)c1ccc(S(=O)(=O)N(Cl)Cl)cc1,inactive,inactive,inactive,–,inactive,inactive,inactive,inactive,inactive,inactive,inactive,inactive,inactive,inactive,inactive,inactive,inactive,inactive,–,inactive
CC(C)=CCOc1ccc(/C=C/C(=O)c2ccc(OCC=C(C)C)cc2OCC(=O)O)cc1,inactive,inactive,–,inactive,inactive,–,inactive,inactive,inactive,inactive,inactive,inactive,inactive,inactive,inactive,inactive,inactive,inactive,inactive,inactive
O=C1C(=O)c2ccccc2C(O)=C1C1CCC(c2ccc(Cl)cc2)CC1 (configuration not stated),0.0028 µM (active),0.0051 µM (active),0.0057 µM (active),0.0064 µM (active),0.0064 µM (active),–,0.0014 µM (active),0.0011 µM (active),0.005 µM (active),0.0032 µM (active),0.0016 µM (active),0.0008 µM (active),0.0006 µM (active),0.0064 µM (active),0.0057 µM (active),0.0051 µM (active),0.0022 µM (active),0.0028 µM (active),–,0.0057 µM (active)
CC(=O)NC(=O)c1ccccc1O,inactive,inactive,inactive,inactive,inactive,inactive,inactive,inactive,inactive,inactive,inactive,inactive,inactive,inactive,inactive,inactive,inactive,inactive,inactive,–
COc1ccc(C(=O)c2ccccc2O)c(O)c1,–,inactive,inactive,inactive,inactive,–,–,–,inactive,–,inactive,inactive,–,inactive,inactive,inactive,inactive,inactive,inactive,inactive
O=[N+]([O-])c1cccc(S(=O)(=O)NCCNS(=O)(=O)c2cccc([N+](=O)[O-])c2)c1,–,inactive,inactive,inactive,–,inactive,inactive,–,inactive,inactive,inactive,–,inactive,inactive,–,–,inactive,inactive,–,inactive
O=C(O)CCc1nc2ccccc2[nH]1,–,–,–,–,–,–,–,–,inactive,–,inactive,–,inactive,–,–,–,inactive,–,–,–
CN(C)C(=O)Nc1ccc(Cl)c(Cl)c1,–,inactive,–,–,–,–,–,–,–,–,–,–,inactive,–,inactive,–,4.47 µM (active),inactive,inactive,–
CN(C)CCN1C(=O)c2ccccc2N(C)c2ccccc21,–,–,–,–,–,inactive,–,3.98 µM (active),–,–,–,–,12.6 µM (active),inactive,–,–,–,inactive,inactive,–
CC1CCc2c(N3CCC(O)CC3)c(F)cc3c(=O)c(C(=O)O)cn1c23 (configuration not stated),–,inactive,inactive,inactive,–,–,–,–,–,–,inactive,12.6 µM (active),inactive,–,–,–,–,inactive,–,inactive
CNCCCCOc1ccccc1Cc1ccccc1,–,inactive,–,–,4.26 µM (active),–,–,–,8.91 µM (active),–,–,–,8.91 µM (active),–,–,–,–,–,inactive,–
COc1cc(N)c(Cl)cc1C(=O)NC1CCN(Cc2ccccc2)CC1,–,inactive,inactive,inactive,inactive,inactive,inactive,inactive,inactive,inactive,inactive,inactive,inactive,inactive,inactive,inactive,inactive,inactive,inactive,inactive
CN(CCCN1c2ccccc2CCc2ccccc21)CC(=O)c1ccc(Cl)cc1,–,inactive,–,inactive,–,–,11.2 µM (active),12.6 µM (active),–,–,–,10 µM (active),11.2 µM (active),–,–,–,–,–,inactive,–
Clc1cccc(C(c2ccc3nc[nH]c3c2)n2ccnc2)c1 (configuration not stated),–,–,–,–,–,–,–,–,inactive,–,–,–,–,–,–,–,–,–,inactive,12 µM (active)
